From PubChem BioAssay (NCI)
This is part of a sample that, as a whole, favours compounds with a hit. Of some 83,000 tested, about 20% had one in any assay.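 Percent growth is the endpoint: 0 to 100 indicates growth inhibition (40 means 60% inhibition), 0 means no net growth, and negative values indicate cell death.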 A number with no mark means an inactive call. Active and inactive are the calls of the source. Rule for the calls: active = growth percent below 10; inactive = the rest.

How the values were obtained:
Assay in all cases: NCI-60 one-dose screen, 48 h (100 = growth as untreated, 0 = no growth, -100 = all killed)
Details in all cases: 10 µM unless noted
HCT-15 colon = test system: HCT-15 colon
HT29 colon = test system: HT29 colon
SNB-75 CNS = test system: SNB-75 CNS
SNB-19 CNS = test system: SNB-19 CNS
U251 CNS = test system: U251 CNS
PC-3 prostate = test system: PC-3 prostate
SK-MEL-5 melanoma = test system: SK-MEL-5 melanoma
UACC-62 melanoma = test system: UACC-62 melanoma
LOX IMVI melanoma = test system: LOX IMVI melanoma
SK-MEL-28 melanoma = test system: SK-MEL-28 melanoma
SK-MEL-2 melanoma = test system: SK-MEL-2 melanoma
EKVX NSCLC = test system: EKVX NSCLC
SN12C renal = test system: SN12C renal
UO-31 renal = test system: UO-31 renal
TK-10 renal = test system: TK-10 renal
ACHN renal = test system: ACHN renal
CAKI-1 renal = test system: CAKI-1 renal
A498 renal = test system: A498 renal
CCRF-CEM leukemia = test system: CCRF-CEM leukemia
MOLT-4 leukemia = test system: MOLT-4 leukemia

Structure (SMILES)	growth (HCT-15 colon)	growth (HT29 colon)	growth (SNB-75 CNS)	growth (SNB-19 CNS)	growth (U251 CNS)	growth (PC-3 prostate)	growth (SK-MEL-5 melanoma)	growth (UACC-62 melanoma)	growth (LOX IMVI melanoma)	growth (SK-MEL-28 melanoma)	growth (SK-MEL-2 melanoma)	growth (EKVX NSCLC)	growth (SN12C renal)	growth (UO-31 renal)	growth (TK-10 renal)	growth (ACHN renal)	growth (CAKI-1 renal)	growth (A498 renal)	growth (CCRF-CEM leukemia)	growth (MOLT-4 leukemia)
C=C(C)C1CCC2(C(=O)O)CCC3(C)C(CCC4C5(C)CCC(OC(=O)NCc6ccccc6)C(C)(C)C5CCC43C)C12 (stereo not given)	40.8%	43.5%	75.7%	65.4%	40.6%	41.2%	28.4%	33.9%	39.8%	61.5%	54.6%	29.1%	42.3%	40.3%	59.2%	30.3%	16.1%	56.3%	36.6%	29.4%
CCOC(=O)c1sc2nc(-c3cc(OC)c(OC)c(OC)c3)nc(N3CCOCC3)c2c1C	29.1%	40.6%	56.2%	53.2%	36.2%	14.2%	2.9% (active)	15.7%	45.1%	42.2%	28.1%	39.5%	36%	22.4%	48.3%	33.6%	31.6%	-0.941% (active)	17.1%	17.1%
CC1Cc2c(ncnc2-n2cnc3ccccc32)N(C)c2ccccc21 (stereo not given)	21.6%	0.852% (active)	43%	31.5%	23.7%	25.6%	20.8%	30.9%	44.9%	70.4%	-6.66% (active)	48.6%	35.5%	46.4%	50%	55.7%	33.6%	-2.09% (active)	13%	23.2%
Cc1ccc(NCCN2CCCCC2)c2c(=O)c3ccccc3sc12	13.9%	20.5%	38.7%	36%	21.1%	38.2%	-92.2% (active)	-2.99% (active)	-50.1% (active)	11%	45.6%	68.6%	32%	-16.6% (active)	42.6%	15.9%	38.6%	28.3%	30.2%	11.4%
COc1cc2c(c(Br)c1N)-c1cc(Br)c(N)cc1C2=O	81.3%	86.2%	25.9%	69.1%	57.3%	93.2%	56.5%	74.9%	68.8%	81.4%	108%	34.8%	39.9%	51.7%	27.2%	57.6%	74.3%	61.7%	86%	97.2%
FC(F)(F)c1ccc2c(c1)Sc1ccccc1N2	92.2%	102%	89%	95.9%	91.5%	93.9%	98.1%	85.3%	104%	110%	106%	91.6%	100%	73.6%	101%	101%	82%	80.7%	102%	88.7%
CC1(C)CC[C@]2(C(=O)OC(=O)[C@]34CCC(C)(C)C[C@@H]3C3=CC[C@@H]5[C@@]6(C)CCC(=O)C(C)(C)[C@@H]6CC[C@@]5(C)[C@]3(C)CC4)CC[C@]3(C)C(=CC[C@@H]4[C@@]5(C)CCC(=O)C(C)(C)[C@@H]5CC[C@]43C)[C@H]2C1	73.6% [100 µM]	44.8% [100 µM]	15.8% [100 µM]	62.8% [100 µM]	64.6% [100 µM]	36.6% [100 µM]	25% [100 µM]	49.9% [100 µM]	64.6% [100 µM]	81.7% [100 µM]	76.1% [100 µM]	81.3% [100 µM]	55.8% [100 µM]	59.9% [100 µM]	95.3% [100 µM]	73.8% [100 µM]	45.6% [100 µM]	95.6% [100 µM]	44.4% [100 µM]	41.5% [100 µM]
CCCCOC(=O)c1c(C)[nH]c(/C=C2\N=C(c3ccc[nH]3)C=C2OC)c1C	-1.74% (active)	1.64% (active)	-20% (active)	26.6%	1.25% (active)	13.9%	-98% (active)	-28% (active)	-65.8% (active)	-14% (active)	-64.6% (active)	-8.89% (active)	8.83% (active)	-72.2% (active)	9.12% (active)	-40.4% (active)	-29.2% (active)	-13.4% (active)	12.6%	8.13% (active)
C/C=C/C1OC23CCCCC2C(C#N)(C(=N)O3)C1(C#N)C#N (stereo not given)	85%	109%	85.9%	101%	102%	98.1%	99.1%	87%	81.9%	109%	107%	106%	93.7%	76.2%	103%	94.1%	81.2%	118%	81.2%	95%
Cc1ccc(-c2cc(-c3ccc(C)cc3)nc(N3CCN(CCNc4ccnc5cc(Cl)ccc45)CC3)n2)cc1	42.1%	11.9%	-21.1% (active)	38.7%	35.7%	44.6%	38.5%	12.2%	6.97% (active)	14.6%	65.4%	74%	34.7%	-27.8% (active)	0.923% (active)	72.9%	32.7%	47.1%	8.72% (active)	38.9%
[2H]C1([2H])CCN(C(=O)C2CC2)c2cc(NS(=O)(=O)c3ccc(-c4cccc(C(N)=O)c4)cc3)ccc21	90.7%	13.6%	11.3%	41.2%	29.8%	34.2%	15.4%	21.4%	39.2%	43.9%	7.75% (active)	72.7%	43.7%	77.8%	64.2%	73.5%	72.3%	-0.663% (active)	30.7%	44.3%
C#CCNC(=O)CC[C@@H](C)[C@H]1CC[C@H]2[C@@H]3CC[C@@H]4CC(=O)CC[C@]4(C)[C@H]3CC[C@]12C	1.91% [100 µM] (active)	-25% [100 µM] (active)	-58.3% [100 µM] (active)	14.8% [100 µM]	-43.4% [100 µM] (active)	-14.6% [100 µM] (active)	-86.5% [100 µM] (active)	-74% [100 µM] (active)	-71.6% [100 µM] (active)	-84.4% [100 µM] (active)	-57.1% [100 µM] (active)	-31.8% [100 µM] (active)	-72% [100 µM] (active)	-92.6% [100 µM] (active)	-16.8% [100 µM] (active)	-86.2% [100 µM] (active)	-59.4% [100 µM] (active)	-23.9% [100 µM] (active)	-34% [100 µM] (active)	-18.4% [100 µM] (active)
CC(=O)Nc1ccc2nc3ccc(NC(C)=O)cc3[n+](-c3ccccc3)c2c1	104%	115%	82.2%	94.2%	109%	104%	96.3%	103%	96.8%	166%	106%	118%	104%	93.3%	140%	98.9%	122%	158%	73.1%	38.9%
C[C@]12CCc3c(ccc4cc(O)ccc34)[C@@H]1CC[C@H]2O	93.4%	104%	89.2%	87.2%	101%	88.8%	101%	61.4%	96.4%	99.3%	101%	56.9%	87.6%	87.2%	102%	103%	87.8%	85%	90.4%	95.1%
